High-throughput results (PubChem BioAssay)
EZH2 inh: blocks human EZH2/PRC2 H3K27 methylation. AID 651548. DELFIA TRF, 1 h. 57,000 compounds, 0.35% hits. inhibition, % at 12.5 µM. Q15910;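 active = mean inhibition of replicates at least 50% and every single replicate also reaching 50%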;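 note: dimethyl H3K27 on biotinylated H3 21-44 peptide detected by antibody; plate controls were median neutral control wells for no effect and median positive control wells for full effect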
Target sequence (Q15910 whole entry, looked up): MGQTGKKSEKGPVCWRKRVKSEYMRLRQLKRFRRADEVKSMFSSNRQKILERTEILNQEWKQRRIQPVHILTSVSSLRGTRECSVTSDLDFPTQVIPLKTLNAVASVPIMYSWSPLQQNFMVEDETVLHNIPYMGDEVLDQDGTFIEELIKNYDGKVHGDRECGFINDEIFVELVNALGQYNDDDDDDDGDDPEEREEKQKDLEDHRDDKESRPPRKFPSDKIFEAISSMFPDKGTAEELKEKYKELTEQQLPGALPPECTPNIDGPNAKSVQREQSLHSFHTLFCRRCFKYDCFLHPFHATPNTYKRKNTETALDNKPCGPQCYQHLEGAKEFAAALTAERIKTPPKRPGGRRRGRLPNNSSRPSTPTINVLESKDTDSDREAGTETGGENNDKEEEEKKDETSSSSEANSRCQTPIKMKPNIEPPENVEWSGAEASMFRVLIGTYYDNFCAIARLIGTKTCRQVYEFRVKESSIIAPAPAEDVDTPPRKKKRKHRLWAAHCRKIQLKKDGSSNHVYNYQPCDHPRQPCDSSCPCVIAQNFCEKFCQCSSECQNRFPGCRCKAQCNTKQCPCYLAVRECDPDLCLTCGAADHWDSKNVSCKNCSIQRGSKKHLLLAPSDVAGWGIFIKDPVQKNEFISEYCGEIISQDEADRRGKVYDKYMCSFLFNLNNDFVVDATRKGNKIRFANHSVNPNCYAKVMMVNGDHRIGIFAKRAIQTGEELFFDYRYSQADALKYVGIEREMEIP
Numbers without * were called inactive. The sample as a whole holds a higher share of hits than the screen did.

SMILES | EZH2 inh
O=C(C[C@H]1C[C@@H]2c3cc(NS(=O)(=O)c4ccc(F)cc4)ccc3O[C@@H]2[C@@H](CO)O1)NCc1ccncc1 | -2
C[C@@H]1O[C@@H](O[C@@H]2[C@@H](O)[C@H](OCCc3ccc(O)c(O)c3)O[C@H](CO[C@@H]3OC[C@](O)(CO)[C@H]3O)[C@H]2OC(=O)/C=C/c2ccc(O)c(O)c2)[C@H](O[C@@H]2OC[C@H](O)[C@H](O)[C@H]2O)[C@H](O)[C@H]1O | 68*
CC(C)C#Cc1cnc2c(c1)C(=O)N([C@@H](C)CO)C[C@@H](C)[C@@H](CN(C)C(=O)c1cnccn1)O2 | -35
COC(=O)[C@@H](O)[C@H]1[C@@]2(C)C[C@]3(O)C4[C@@H](O[C@]56CC(=O)O[C@@H](c7ccoc7)[C@@]5(C)CCC([C@]46O)[C@]13C)[C@H]2O (stereo partly drawn) | 100*
CS(=O)(=O)N(CC(=O)Nc1ccc(Cl)c(C(F)(F)F)c1)c1cccc(C(F)(F)F)c1 | 22
NC(=O)[C@@H]1[C@H]2C(=O)O[C@H](c3ccccc3)[C@H](c3ccccc3)N2[C@H](c2ccc(OCCO)cc2)[C@@]12C(=O)Nc1ccc(C#CC3(O)CCCCCC3)cc12 | -29
CCOc1cccc(/C=N/NC(=O)c2ccccc2O)c1OCC | 0
Cc1ccc(-c2cnc3c(c2)C(=O)N([C@H](C)CO)C[C@@H](C)[C@H](CN(C)C(=O)CN(C)C)O3)cc1 | 8
Cc1ccc(NC(=O)CSc2nc3ccccc3s2)cc1C | 55*
O=C(C[C@H]1CC[C@@H](NC(=O)C2CCC2)[C@@H](CO)O1)NC1CCCCC1 | -6
CCOC(=O)c1ccccc1NC(=O)C(C)Oc1ccc2c(C)cc(=O)oc2c1 (stereo not drawn) | 7
C[C@H]1CN([C@@H](C)CO)C(=O)c2cccc(NC(=O)C3CC3)c2O[C@H]1CN(C)C(=O)NC1CCCCC1 | 2
C/C=C/c1ccc2c(c1)O[C@H](CN(C)C(=O)C1CCCCC1)[C@H](C)CN([C@@H](C)CO)S2(=O)=O | 2
CCCNC(=O)Nc1ccc2c(c1)C(=O)N(C)C[C@H](OC)[C@H](C)CN(Cc1ccc(-c3ccccn3)cc1)[C@@H](C)CO2 | 9
N#Cc1cc2c(nc1SCC(=O)Nc1cccc(F)c1)CCCC2 | 17
C/C(=C\C(=O)O)CCC1C(C)(O)CCC2C(C)(CO)CCCC12C (stereo not drawn) | 65*
O=C(OCC1OC(Oc2ccc(O)cc2COC(=O)C2(O)C(O)CCC(=O)C2O)C(O)C(O)C1O)c1ccccc1 (stereo not drawn) | 22
COC(=O)c1ccccc1NC(=O)c1ccc(NC(=O)COc2ccccc2)cc1 | 10
Cc1cc(Cl)c(S(=O)(=O)Nc2cc(Cl)ccc2Cl)cc1OCC(N)=O | 0
COc1ccc2c(c1)c(CC(=O)O)c(C)n2C(=O)c1ccc(Cl)cc1 | 7
COc1ccc(CN(C)C[C@H]2Oc3ccc(NC(=O)NC(C)C)cc3C(=O)N([C@H](C)CO)C[C@H]2C)cc1 | -5
Cc1nnc(SCC(=O)c2c(C)[nH]c3ccccc23)s1 | -22
C/C=C/[C@H](CC(=O)N(CCO)Cc1ccccc1)[Si](C)(C)c1ccc(OC)cc1 | 58*
O=C(CN1C2=NCCN2c2ccccc21)c1ccc(Cl)cc1Cl | -12
COCC(=O)N(C)C[C@H]1Oc2cc(C#CCN(C)C)ccc2S(=O)(=O)N([C@@H](C)CO)C[C@@H]1C | -10
SMILES | EZH2 inh
C[C@@H]1CN([C@H](C)CO)C(=O)c2cc(NS(=O)(=O)c3cccs3)ccc2O[C@@H]1CN(C)Cc1ccc(-c2ccccc2)cc1 | 54*
C[C@H]1CN([C@@H](C)CO)C(=O)c2cc(NS(=O)(=O)c3cccs3)ccc2O[C@@H]1CN(C)Cc1ccccc1 | 3
N#Cc1ccc(/C=N/NC(=O)CCCCCC(=O)O)cc1 | -10
C[C@@H]1CN([C@H](C)CO)C(=O)c2cc(NS(=O)(=O)c3cccs3)ccc2O[C@@H]1CN(C)Cc1ccccc1 | -6
Cc1cccc(OCC(=O)Nc2cccc(C(=O)Nc3ccccc3C(=O)O)c2)c1 | 42
COc1ccccc1S(=O)(=O)N[C@@H]1CC[C@H](CC(=O)N2CCCCC2)O[C@@H]1CO | -6
NC(=O)[C@@H]1[C@H]2C(=O)O[C@H](c3ccccc3)[C@H](c3ccccc3)N2[C@H](c2ccccc2OCCO)[C@@]12C(=O)Nc1ccc(C#CCCO)cc12 | -38
CCCN(C)C[C@H]1OCCCC[C@@H](C)Oc2ccc(NC(=O)c3ccccc3)cc2C(=O)N([C@@H](C)CO)C[C@H]1C | -10
C[C@H]1O[C@@H](O[C@H]2CC[C@@]3(C)C(CC[C@]4(C)C3CC=C3C5CC(C)(C)CC[C@]5(C(=O)O)CC[C@]34C(=O)O)C2(C)C)[C@H](O)[C@@H](O)[C@H]1O (stereo partly drawn) | 3
CC1(C)CC[C@]2(C(=O)O[C@@H]3O[C@H](CO)[C@@H](O)[C@H](O)[C@H]3O)CC[C@]3(C)C(=CCC4[C@@]5(C)CC[C@H](O[C@@H]6O[C@H](C(=O)O)[C@@H](O)[C@H](O)[C@H]6O)[C@@](C)(CO)C5CC[C@]43C)C2C1 (stereo partly drawn) | 3
COc1cc(O)c2c(c1)OC(c1ccc(O)cc1)CC2=O (stereo not drawn) | -4
CCC(=O)N1C[C@@H](C)[C@H](OC)CN(C)C(=O)c2cc(NS(=O)(=O)CC)ccc2OC[C@@H]1C | 6
C[C@H](CO)N1C[C@H](C)[C@@H](CN(C)Cc2ccccc2)Oc2c(NC(=O)c3cnccn3)cccc2C1=O | -3
CC1CC(=O)[C@]2(C)CC[C@]3(C)C(C(=O)C(O)C4[C@@]5(C)CC[C@H](O)C(C)(C(=O)O)C5CC[C@]43C)C2C1C (stereo partly drawn) | 70*
COc1ccc(NC(=O)CSc2nc3ccccc3[nH]2)cc1Cl | -23
CC1=CC(=O)OC1(O)CCC(C)CC(=O)O (stereo not drawn) | 100*
C[C@H]1CN([C@@H](C)CO)C(=O)c2cc(C#Cc3ccccc3)cnc2O[C@@H]1CN(C)CC1CCOCC1 | -12
CO[C@H](CN(C)S(=O)(=O)c1ccccc1)[C@@H](C)CN(C(=O)Nc1ccccc1F)[C@@H](C)CO | -6
CCCNC(=O)C[C@H]1C[C@H]2c3cc(NC(=O)Nc4ccccc4)ccc3O[C@H]2[C@H](CO)O1 | 3
Cc1cccc(OCC(=O)NC(=S)Nc2ccc(C)cc2O)c1 | 15
O=C(C[C@H]1C=C[C@@H](NC(=O)C2CCC2)[C@@H](CO)O1)Nc1nccs1 | -6
O=C1c2c(O)cc(O)cc2O[C@H](c2ccccc2)[C@H]1O | 8
Cc1ccc(-c2nc(SC(CC(=O)O)c3ccccc3)n[nH]2)cc1 (stereo not drawn) | 2
CC(=O)Nc1ccc(NC(=O)CN(c2ccc(Cl)c(C(F)(F)F)c2)S(C)(=O)=O)cc1 | -27
C[C@@H]1O[C@@H](O[C@H]2[C@H](Oc3cc(O)c4c(c3)O[C@H](c3ccc(O)c(O)c3)CC4=O)O[C@H](CO)[C@@H](O)[C@@H]2O)[C@H](O)[C@H](O)[C@H]1O | 4
COc1ccc(OCC(=O)Nc2ccccc2C(=O)Nc2ccccc2)cc1 | -6
C/C=C/c1ccc2c(c1)O[C@@H](CN(C)C(=O)NCCC)[C@@H](C)CN([C@@H](C)CO)S2(=O)=O | 7
O=[N+]([O-])c1cccc(S(=O)(=O)NCCOc2ccccc2-c2ccccc2)c1 | 53*
